Each structure is given as a SMILES string. In all, about 59,000 compounds went through this assay and about 6,500 (11%) were called active. Another 15% or so got no clear call; they are omitted. Cut-off read from the data, not from the text of the source: active = max dye-equivalent concentration above about 10 nM; inconclusive = mostly about 1.1 nM to 9.6 nM; inactive = weaker than that. What follows is part of a selection rich in actives, with near analogues and random picks from the rest. Peptide text beside a SMILES is read from it.

This experiment can be described thus: qHTS Assay for Spectroscopic Profiling in A350 Spectral Region. The note with it: Compound autofluorescence, 340/450 nm, Alexa 350 dye-equivalents; hits give high values. In general terms: In qHTS, concentration-response curves come from the screen itself.
Consider `COc1ccc(/C(O)=C2/C(=O)C(=O)N(CCCN(C)C)C2c2ccccc2)cc1OC` (stereo not drawn), for which the max dye-equivalent concentration result was “inactive”. For `COc1ccc(-c2cn3ccsc3n2)cc1`, the max dye-equivalent concentration result is “inactive”. The figure for `CN1CCc2c(sc3c2c(NCc2ccco2)nc2nnnn23)C1` is 530 nM (active).

Take `COc1cccc(Nc2ncc3ncc(=O)n(C4CC4)c3n2)c1`: the max dye-equivalent concentration result was “inactive”. `COC(=O)c1ccccc1NC(=O)Cn1nc(C(F)(F)F)c2c1CCC2`: the max dye-equivalent concentration result is “inactive”. The value for `CCC(=O)Nc1ccc(C(=O)CSc2nnc(CNc3ccc(Cl)cc3)o2)cc1OC` was “inactive”. The entry for `CCN(CC)CCCNC(=O)c1cc(-c2cccc(Cl)c2)on1` is “inactive”. The value for `O=C(CSc1nnc(-c2ccc(NS(=O)(=O)c3ccccc3)cc2)o1)NCC1CCCO1` (stereo not drawn) was “inactive”; that for `CCOc1ccc2[nH]c(=O)c(CN(Cc3nnnn3Cc3ccccc3)CC3CCCO3)cc2c1` (stereo not drawn) was 150 nM (active); that for `CCCc1nc2c3cnn(-c4cccc(Cl)c4)c3ncn2n1` was “inactive”.

On to `CC(=O)NC(C(=O)NCC(N)=O)C(C)C` (stereo not drawn) (HELM PEPTIDE1{[ac].[CC(C)C(N[*:1])C(=O)[*:2]].G.[am]}$$$$V2.0), for which the max dye-equivalent concentration entry is “inactive”. As to `Cc1c(NC(=O)c2cccnc2)c(=O)n(-c2ccccc2)n1C`, the max dye-equivalent concentration result was “inactive”. The value for `CSCCC(NC(N)=O)C(=O)N(C)CC(=O)Nc1ccc(C)cc1` (stereo not drawn) was “inactive”; that for `CCOc1cc(N2CCOCC2)c(OCC)cc1NC(=O)COc1cccc2cccnc12` was 19 nM (active). In the case of `CC(C)(C)n1nnnc1C(c1cccs1)N(Cc1cccnc1)CC1CCCO1` (stereo not drawn), the max dye-equivalent concentration entry is “inactive”. The value for `COc1ccccc1-n1cnc2cc(C(=O)NCC3CCCO3)ccc21` (stereo not drawn) was “inactive”; that for `COc1ccc(N(CC(=O)NC(C)(C)C)C(=O)c2ccco2)cc1` was “inactive”; that for `O=S(=O)(c1ccccc1)N1CCC2(CC1)CN(Cc1nccs1)C2` was “inactive”. The value for `CCSc1nc(=S)n(CC)c(C)c1C(C)=O` was “inactive”; that for `CCOC(=O)c1c(CN2CCOCC2)n(-c2ccccc2)c2ccc(O)cc12` was “inactive”. The figure for `Fc1ccc2nc(-c3ccccc3)nc(SCc3nnc(-c4ccccc4)o3)c2c1` is 38 nM (active); for `CC(C)CNC(=O)c1cc(-c2ccc(Br)cc2)on1` it is “inactive”; for `O=S(=O)(NCc1ccccc1Cl)c1cnc[nH]1` it is “inactive”. Regarding `O=c1[nH]c(CSc2ncc(-c3ccc(F)cc3)n2Cc2ccco2)nc2ccccc12`, the max dye-equivalent concentration result is “inactive”.

Consider `CCCc1[nH]nc2c1C(c1c(C)nn(-c3ccccc3)c1Cl)C(C#N)=C(N)O2` (stereo not drawn), for which the max dye-equivalent concentration result is “inactive”.

With `CSCCC(Nc1nc2ccccc2s1)C(=O)O` (stereo not drawn), the max dye-equivalent concentration result was “inactive”. The value for `COc1ccc(N2C(=O)CCC(C(=O)N(C)C3CCCCC3)C2c2ccc(OC)c(OC)c2)cc1` (stereo not drawn) was “inactive”; that for `Cn1c(=O)cc(SCC(=O)N2CCN(C(=O)c3ccco3)CC2)c2ccccc21` was “inactive”; that for `CC(=O)N1CCC(C(=O)Nc2nc(-c3ccccc3)ns2)CC1` was 1700 nM (active). The entry for `Cc1nnc(SCC(=O)N2CCc3ccccc32)n1-c1ccccc1` is “inactive”; for `O=C(Nc1ccc2c(c1)OCCO2)c1ccncc1` it is “inactive”; for `Cc1c(C(=O)OCC(=O)N(CCC#N)c2ccccc2)oc2c1ccc1ccccc12` it is 14 nM (active). The entry for `CC(C)=C(NC(=O)c1ccco1)C(=O)NCCc1nc2ccccc2[nH]1` is “inactive”; for `Cn1cccc1C(=O)Nc1nccs1` it is “inactive”; for `Cc1cc(C(=O)NCCCc2ccccc2)no1` it is “inactive”. `O=C1c2ccccc2C(O)N1Cc1ccccc1` (stereo not drawn): the max dye-equivalent concentration is 26 nM (active). The entry for `COc1ccccc1-c1nc(NCc2cccs2)c2ccccc2n1` is “inactive”; for `Fc1ccc(Cn2nnnc2C(c2cccs2)N2CCCCCC2)cc1` (stereo not drawn) it is “inactive”. The figure for `Cc1cccn2c(=O)c3cc(C#N)c(=NC(=O)c4cccnc4)n(CC4CCCO4)c3nc12` (stereo not drawn) is 4000 nM (active). Take `CCC1SC2=NCCN2C1(O)c1ccc(Cl)cc1` (stereo not drawn): the max dye-equivalent concentration result is “inactive”.

Take `CCOP1(=O)C=C(C(C)(C)C)OC1c1ccc(F)cc1` (stereo not drawn): the max dye-equivalent concentration entry is “inactive”. For `Cc1[nH]c2ccccc2c1C(=O)CSCC(=O)O`, the max dye-equivalent concentration result was “inactive”.

Take `O=C(O)C1CC=C(Cl)CC1C(=O)NCc1ccccc1` (stereo not drawn): the max dye-equivalent concentration result was “inactive”.

As to `COc1ccc(CCNS(=O)(=O)c2ccc(C(=O)NCc3ccco3)cc2)cc1OC`, the max dye-equivalent concentration entry was “inactive”. The value for `Cc1ccsc1CNn1cnnc1SCc1ccccc1F` was “inactive”. The value for `Cc1cccc(C)c1NC(=O)CCCSc1nnc(-c2ccco2)n1-c1ccccc1` was “inactive”; that for `Cc1cc(C)c2nc(N3CCCC3)c(C#N)cc2c1` was 130 nM (active). The entry for `CCOC(=O)c1cc2n(c1N)-c1ccccc1C2=O` is “inactive”; for `CCN(C(=O)CSc1ncn[nH]1)c1cccc2ccccc12` it is “inactive”; for `O=C(COc1ccc(S(=O)(=O)NCCc2ccccc2)cc1)N1CCCC1` it is “inactive”. Take `Cc1cc(C)c2nc3c(c([C@H](O)[C@@H]4CCCCN4)c2c1)CC/C3=C/c1ccc(Cl)cc1`: the max dye-equivalent concentration result is “inactive”. Take `CCn1c(=O)cc(SCC(=O)NCc2ccc3c(c2)OCO3)c2ccccc21`: the max dye-equivalent concentration entry was “inactive”. As to `O=C(CSc1nc2cc3c(cc2c(=O)n1CCC1=CCCCC1)OCO3)NCc1ccco1`, the max dye-equivalent concentration entry was “inactive”.
